# Compound activity: PubChem, The Scripps Research Institute Molecular Screening Center
# This is a sample that favours compounds with a hit; in the whole collection about 3.5% have one here.
# FBW7 activator = human FBW7 E3 ligase activation, primary screen. Q969H0. AlphaScreen FBW7–phospho-cyclin E peptide binding, activator screen. normalized activity (activation), % at 26.1 µM. actives 0.13% (n = 650,000). AID 1259310; in the data active means normalized activity above about 1.9%;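 further: purified mutant Fbw7 with reduced substrate affinity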
# TEAD-YAP inh = TEAD-YAP interaction inhibition. HEK-TIYL cells, TEAD-Gal4/YAP UAS-luciferase luminescence. AID 1259422. actives 1.4% (n = 640,000). inhibition, % at 9.12 µM; in the data active means inhibition above about 32%
# MITF inh = inhibitors of human MITF; O75030; AlphaScreen MITF homodimerization, bead proximity signal; inhibition, % at 2.6 µM; actives 0.91% (n = 650,000); AID 1259374; in the data active means inhibition above about 50%
# Target sequence (O75030 whole entry, looked up): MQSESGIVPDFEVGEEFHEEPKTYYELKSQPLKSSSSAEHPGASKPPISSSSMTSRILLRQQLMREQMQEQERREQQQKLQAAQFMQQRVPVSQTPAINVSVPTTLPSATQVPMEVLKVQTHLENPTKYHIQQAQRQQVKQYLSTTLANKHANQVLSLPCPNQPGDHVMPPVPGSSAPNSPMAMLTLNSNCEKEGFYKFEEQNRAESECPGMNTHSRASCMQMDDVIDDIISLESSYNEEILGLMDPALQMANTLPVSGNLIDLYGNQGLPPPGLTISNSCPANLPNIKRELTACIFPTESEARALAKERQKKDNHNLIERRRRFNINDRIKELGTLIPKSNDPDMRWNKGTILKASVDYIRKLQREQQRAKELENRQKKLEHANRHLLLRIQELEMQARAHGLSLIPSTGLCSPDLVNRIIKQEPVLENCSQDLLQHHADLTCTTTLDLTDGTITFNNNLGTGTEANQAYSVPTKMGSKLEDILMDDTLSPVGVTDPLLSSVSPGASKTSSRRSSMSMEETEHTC
# GPR151 ag = activators of human GPR151; Q8TDV0; PathHunter beta-arrestin GPR151 cells, luminescence; actives 1% (n = 650,000); activation, % at 11.2 µM; in the data active means activation above about 4.9%
# GPR151 conf act = human GPR151 activation, confirmation screen; 6,700 tested, under 10 active; GPR151 PathHunter beta-arrestin cells, luminescence, 90 min; % of EA-reagent control over plate median; activation, % at 11.2 µM; shares compounds with GPR151 ag;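 active means mean percent activation across replicates above the confirmation screen cutoff of 4.91%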
# GPR119 ag = activates human GPR119 in a GPR151 counter-screen | shares compounds with GPR151 ag | GPR119 PathHunter beta-arrestin cells, luminescence, 90 min; 0 = compound-well median, 100 = enzyme-acceptor control | activation, % at 11.2 µM | actives 0.3% (n = 6,700) | AID 1508611;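 active means mean percent activation in the counterscreen above 29.09%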;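 further: counterscreen on off-target GPR119 to flag nonselective hits from the GPR151 activator screen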
# Numbers stand for hits; - = inactive; . = no result given; ! = not active in a repeat.
SMILES,FBW7 activator,TEAD-YAP inh,MITF inh,GPR151 ag,GPR151 conf act,GPR119 ag
Cc1c(C(=O)Nc2ccc3oc(-c4cccnc4)nc3c2)cccc1[N+](=O)[O-],-,-,-,11,-,-
Cc1cccc(N(CCCN2C(=O)c3cccc4cccc(c34)C2=O)C(=O)c2cccs2)c1,-,-,-,5.7,-,-
CCOC(=O)C1(Cc2ccccc2)NC(c2cccs2)C2C(=O)N(CC)C(=O)C21 (centres undefined),-,-,-,-,.,.
CCOC(=O)C(=O)Nc1ncc(Cl)s1,-,-,-,5.4,-,-
O=C(CCCn1c(=O)c2cccn2c2cccnc21)NC1CCN(Cc2ccccc2)CC1,-,-,-,5.8,-,-
COC(=O)c1cc(NS(=O)(=O)c2ccc(N(C)C)c(N)c2)cc(C(=O)OC)c1,-,-,-,-,.,.
CC(Sc1n[nH]c(N)n1)C(=O)OC1CCCCC1 (centres undefined),-,-,-,10.0,-,-
O=C(O)C1(c2ccccc2)CCN(S(=O)(=O)c2ccccc2)CC1,-,-,-,-,.,.
O=C(NCCCN1CCCC1=O)c1cncc(-c2cccs2)c1,-,-,-,-,.,.
CCN(CC)Cc1cc(CN[C@H]2C[C@H]3C(=O)N[C@H](CC(C)C)C(=O)N3C2)ccc1OC,-,-,-,-,.,.
O=C(O)CCC/C=C\C[C@@H]1[C@@H](/C=C/[C@H](O)CCc2ccccc2)[C@H](O)C[C@@H]1O,.,.,-,5.6,-,-
CCC(C)C1N=C2c3ccccc3N=C(SCC(=O)N3CC(C)CC(C)C3)N2C1=O (centres undefined),-,-,-,12,-,-
COc1ccccc1C(=O)Nc1nc2ccc(NC(C)=O)cc2s1,-,-,-,-,.,.
CCOC(=O)COc1ccc(S(=O)(=O)Nc2ccc(C(=O)OCC)cc2)cc1,-,-,-,5.0,-,-
Brc1cccc(Nc2nc(-c3ccccn3)cs2)c1,-,-,-,22.2,-,-
COC(=O)/C(=C/c1cc(C)n(CC(F)(F)F)c1C)C(C)=O,-,-,-,-,.,.
CC(C)OCCNC(=O)c1cc(COc2ccc3ncccc3c2)on1,-,-,-,-,.,.
CCn1nc(-c2ccc(C(F)(F)F)cc2)nc2c(=O)n(C)c(=O)nc1-2,-,-,-,-,.,.
CCc1sc(C(=O)NC)cc1Br,-,-,-,-,.,.
CNc1cc([N+](=O)[O-])ccc1N/C=C\C(=O)c1ccc(OC)cc1OC,-,-,-,5.8,-,-
COc1ccc(C(=O)OCC(=O)NC(=O)NC2CCCC2)c(O)c1,-,-,-,-,.,.
CCCCCOCC1Cc2c(C)nn(C(N)=S)c2O1 (centres undefined),-,-,-,-,.,.
O=S(=O)(c1ccc(F)cc1)N1CCN(c2cc(-n3ccnc3)ncn2)CC1,-,-,-,-,.,.
OCCNc1nc(-c2csc3ccccc23)nc2c1ncn2Cc1ccc(C(F)(F)F)cc1,-,-,-,6.1,-,-
CC(C)CCN1CCNC(=O)C1CC(=O)N(Cc1nccn1C)C(C)C (centres undefined),-,-,-,5.8,-,-
SMILES,FBW7 activator,TEAD-YAP inh,MITF inh,GPR151 ag,GPR151 conf act,GPR119 ag
N#Cc1cc([N+](=O)[O-])ccc1NC(=O)COC(=O)CC1CCCC1,-,-,-,5.0,-,-
O=C(Cn1c2ccccc2c(=O)c2ccccc21)Nc1cccc(F)c1,-,-,-,-,.,.
COc1cccc(-c2nnc3n2N=C(c2cccc([N+](=O)[O-])c2)CS3)c1,-,-,-,13,-,-
C=CCOC(=O)c1[nH]c2c(c1C)C(=O)CC(c1ccc(OC)c(OC)c1)C2 (centres undefined),-,-,-,-,.,.
O=C(COc1ccccc1Cl)Nc1ccc(N2CCN(C(=O)c3ccco3)CC2)cc1,-,-,-,9.9,-,-
Cc1cc(C(=O)N2CCc3c(cnc(C)c3CNC(=O)CN3CCCCC3)C2)c(C)o1,-,-,-,-,.,.
CSc1cccc(NC(=O)C2C3C=CC4(O3)C2C(=O)N(C(C)C)C4C(=O)NC2CCCC(C)C2C)c1 (centres undefined),-,-,-,5.8,-,-
Cc1cccc(-n2ncc3c(N4CCN(c5ccccc5)CC4)ncnc32)c1,-,-,-,-,.,.
CCCCN1C(=O)C2C(C(=O)Nc3ccc(C)c(Cl)c3)C3C=CC2(O3)C1C(=O)NC1CCCCC1 (centres undefined),-,-,-,9.6,-,-
Cc1cc(C)c(CN2CCC3(CCC(CNC(=O)c4ccn(C)n4)O3)CC2)cc1C (centres undefined),-,-,-,-,.,.
Cc1ccc(N2CC(C(=O)Nc3ccccc3C(=O)NC(C)C)CC2=O)cc1 (centres undefined),-,-,-,6.3,-,-
COc1ccc(/C=C/C(=O)Nc2ccc(OC(C)C)cc2)cc1,-,-,-,-,.,.
CCOC(=O)CCNC(=O)N1CCCC(N(C)CCc2ccccn2)C1 (centres undefined),-,-,-,5.4,-,-
O=C(N1CCCCCC1)N1CCN(C(=O)N2CCOCC2)CC1,-,-,-,5.8,-,-
COc1ccc(OC/C(O)=C(\C#N)c2nc3ccccc3[nH]2)cc1,-,-,-,-,.,.
COc1ccc(C)cc1NC(=O)N1CCC(CO)(CC2CCCCO2)CC1 (centres undefined),-,-,-,-,.,.
O=C(Nc1ccccc1F)C1CCN(C(=O)Cc2ccccc2)CC1,-,-,-,5.4,-,-
O=C(N[C@H]1CCCCNC1=O)c1ccc(CN2CCC(c3ccccc3)CC2)[nH]c1=O,-,-,-,5.3,-,-
CC(C)c1ccc(NS(=O)(=O)c2ccc3[nH]cc(C(=O)N4CCCC4)c(=O)c3c2)cc1,-,-,-,9.7,-,-
O=C(N/N=C\c1ccccc1F)c1cnccn1,-,-,-,-,.,.
Cc1cc(NC(=O)c2ccc3c(c2)C(=O)N(c2ccc([N+](=O)[O-])cc2)C3=O)no1,-,-,-,5.7,-,-
CCS(=O)(=O)N1CCC(c2[nH]ncc2-c2cc(C)no2)CC1,-,-,-,5.9,-,-
CN1Cc2cc(C(=O)c3cc(F)ccc3O)cnc2NC1=O,-,-,-,-,.,.
COc1cccc(NC(=O)CSc2nc3ccc(OC)cc3cc2C#N)c1,-,-,-,5.1,-,-
CCC(=O)N1c2ccccc2NC2=C(C(=O)CC(C)(C)C2)C1c1ccc(Cl)cc1 (centres undefined),-,-,-,5.1,-,-
SMILES,FBW7 activator,TEAD-YAP inh,MITF inh,GPR151 ag,GPR151 conf act,GPR119 ag
CCC1Sc2ccccc2N(CC(=O)NCCc2ccc(OC)c(OC)c2)C1=O (centres undefined),-,-,-,-,.,.
O=C1CN(c2ccc(Cl)cc2)S(=O)(=O)c2ccccc2N1,-,-,-,5.6,-,-
c1ccc(N2CCCCC2)c(Nc2nc3ccccc3n3nnnc23)c1,-,-,-,6.0,-,-
O=C(CSc1ccc(-c2ccccn2)nn1)Nc1ccc(F)c(F)c1,-,-,-,-,.,.
CSc1nc(N)nc(SC(C(=O)O)c2ccccc2)c1C#N (centres undefined),-,-,-,8.6,-,-
COc1ccccc1C(=O)Nc1ccnn1C1CCN(Cc2cccc(F)c2)CC1,-,-,-,6.6,-,-
CC(=O)c1ccc(NC(=O)C(C)Sc2nnc(NC(=O)c3ccccc3)s2)cc1 (centres undefined),-,-,-,-,.,.
